# Values joined by “and” are separate entries in the source; they are usually repeats but may differ in a detail not shown here. Equal entries are not always repeated. About 83,000 compounds went through this panel and 20% of them were active in at least one assay; those are over-represented in the sample as a whole.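 96-well plates, one dose, 48 hours. Percent growth reported; active if below 10.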 Active and inactive are the calls of the source.
# Key:
# Assay in all cases: NCI-60 one-dose screen, 48 h (100 = growth as untreated, 0 = no growth, -100 = all killed)
# Settings in all cases: 10 µM unless noted
# NCI-H23 lung = tested on: NCI-H23 lung
# NCI-H226 lung = tested on: NCI-H226 lung
# NCI-H322M lung = tested on: NCI-H322M lung
# HOP-62 NSCLC = tested on: HOP-62 NSCLC
# NCI-H460 lung = tested on: NCI-H460 lung
# HOP-92 NSCLC = tested on: HOP-92 NSCLC
# NCI-H522 lung = tested on: NCI-H522 lung
# A549/ATCC NSCLC = tested on: A549/ATCC NSCLC
# 786-0 renal = tested on: 786-0 renal
# COLO 205 colon = tested on: COLO 205 colon
# DU-145 prostate = tested on: DU-145 prostate
# K-562 leukemia = tested on: K-562 leukemia
# MALME-3M melanoma = tested on: MALME-3M melanoma
# MDA-MB-231 breast = tested on: MDA-MB-231 breast
# RXF 393 renal = tested on: RXF 393 renal
# SF-268 CNS = tested on: SF-268 CNS
# SF-295 CNS = tested on: SF-295 CNS
# SF-539 CNS = tested on: SF-539 CNS
# UACC-257 melanoma = tested on: UACC-257 melanoma
# M14 melanoma = tested on: M14 melanoma
Compound,growth (NCI-H23 lung),growth (NCI-H226 lung),growth (NCI-H322M lung),growth (HOP-62 NSCLC),growth (NCI-H460 lung),growth (HOP-92 NSCLC),growth (NCI-H522 lung),growth (A549/ATCC NSCLC),growth (786-0 renal),growth (COLO 205 colon),growth (DU-145 prostate),growth (K-562 leukemia),growth (MALME-3M melanoma),growth (MDA-MB-231 breast),growth (RXF 393 renal),growth (SF-268 CNS),growth (SF-295 CNS),growth (SF-539 CNS),growth (UACC-257 melanoma),growth (M14 melanoma)
CC(=O)OC1CC2(O)C(CCC3(C)C(c4ccc(=O)oc4)CCC32O)C2(C)CCC(OC3OC(CO)C(O)C(O)C3O)C=C12 (stereo not given),-57.2% (active),-91.6% (active),-81.6% (active),-70.7% (active),-75.3% (active),-24.2% (active),-39.2% (active),-72.9% (active),-74.6% (active),-47.1% (active),-100% (active),-30.4% (active),-43.7% (active),-20.3% (active),-45% (active),-97.4% (active),-62.2% (active),-97.9% (active),-62.3% (active),-78% (active)
CC1(C)N(Nc2ccccc2)C(=O)C2CCCN21 (stereo not given),97.2% (inactive),84.6% (inactive),87.4% (inactive),76.1% (inactive),99.8% (inactive),52.7% (inactive),53.2% (inactive),79.4% (inactive),33.4% (inactive),104% (inactive),16.8% (inactive),8.29% (active),84.2% (inactive),89.6% (inactive),116% (inactive),39.5% (inactive),84.5% (inactive),89.3% (inactive),89.2% (inactive),10% (active)
C/C(=N/OC(=O)N(C)C)c1ccc(Cl)c(Cl)c1,98.2% (inactive),102% (inactive),96.1% (inactive),107% (inactive),107% (inactive),102% (inactive),102% (inactive),82.7% (inactive),103% (inactive),111% (inactive),121% (inactive),120% (inactive),115% (inactive),105% (inactive),108% (inactive),105% (inactive),112% (inactive),114% (inactive),97.4% (inactive),113% (inactive)
C[C@]12CC[C@H](O)C[C@@H]1CC[C@@H]1[C@@H]2CC[C@]2(C)OC(=O)CC[C@@H]12,108% (inactive),102% (inactive),87.2% (inactive),97.3% (inactive),109% (inactive),91.1% (inactive),81.2% (inactive),72.8% (inactive),88.7% (inactive),72.5% (inactive),107% (inactive),118% (inactive),82.7% (inactive),91.1% (inactive),117% (inactive),98.7% (inactive),93.9% (inactive),95.9% (inactive),73.7% (inactive),100% (inactive)
CC[C@H](C)[C@H](NC(=O)c1cnccn1)C(=O)N(C)[C@H](C[C@@H](OC(C)=O)c1nc(C(=O)N[C@@H](Cc2ccccc2)C[C@H](C)C(=O)OC)cs1)C(C)C,26.2% (inactive),33.6% (inactive),46.3% (inactive),17.6% (inactive),8.2% (active),16.9% (inactive),-24.6% (active),19.2% (inactive),24.2% (inactive),-20.3% (active),6.92% (active),5.13% (active),69.6% (inactive),-4.71% (active),17.4% (inactive),19.4% (inactive),-5.89% (active),-21.9% (active),44.3% (inactive),-5.51% (active)
CCOP(=O)(NC)OCC,95.6% (inactive),94.3% (inactive),122% (inactive),90.8% (inactive),104% (inactive),74.5% (inactive),112% (inactive),114% (inactive),92.1% (inactive),117% (inactive),112% (inactive),120% (inactive),121% (inactive),104% (inactive),118% (inactive),98.7% (inactive),129% (inactive),101% (inactive),121% (inactive),94.8% (inactive)
CC(C)COC(=O)Cc1ccccc1,106% (inactive),99.4% (inactive),104% (inactive),101% (inactive),109% (inactive),95.1% (inactive),99% (inactive),105% (inactive),104% (inactive),106% (inactive),115% (inactive),109% (inactive),94.4% (inactive),120% (inactive),102% (inactive),104% (inactive),111% (inactive),97.5% (inactive),104% (inactive),103% (inactive)
CN1CCN(c2ccc(Cl)cc2)CC1,73.6% (inactive),93.8% (inactive),94.2% (inactive),93.1% (inactive),44.6% (inactive),93.7% (inactive),44.3% (inactive),69.1% (inactive),104% (inactive),89.8% (inactive),6.91% (active),70.3% (inactive),126% (inactive),105% (inactive),66.9% (inactive),88.5% (inactive),57% (inactive),97.2% (inactive),84.4% (inactive),101% (inactive)
NC(N)=NC(N)=Nc1ccc(Cl)cc1,103% (inactive),98.5% (inactive),109% (inactive),112% (inactive),106% (inactive),89.7% (inactive),93.6% (inactive),111% (inactive),115% (inactive),112% (inactive),116% (inactive),99% (inactive),116% (inactive),113% (inactive),108% (inactive),95.4% (inactive),98.1% (inactive),103% (inactive),111% (inactive),114% (inactive)
N#CCN(CC#N)[N+](=O)[O-],109% (inactive),97.9% (inactive),110% (inactive),102% (inactive),104% (inactive),84.9% (inactive),94.4% (inactive),106% (inactive),103% (inactive),110% (inactive),107% (inactive),105% (inactive),111% (inactive),103% (inactive),106% (inactive),102% (inactive),110% (inactive),102% (inactive),113% (inactive),97% (inactive)
O=C(O)C1C(C(=O)O)C2(Cl)C(Cl)=C(Cl)C1(Cl)C2(Cl)Cl (stereo not given),96.8% (inactive) and 100% (inactive),98.5% (inactive) and 114% (inactive),106% (inactive) and 117% (inactive),99.6% (inactive) and 111% (inactive),101% (inactive) and 111% (inactive),94.3% (inactive) and 94.8% (inactive),97.2% (inactive) and 123% (inactive),104% (inactive) and 95.8% (inactive),111% (inactive) and 99.2% (inactive),101% (inactive) and 119% (inactive),107% (inactive) and 120% (inactive),113% (inactive) and 115% (inactive),104% (inactive) and 102% (inactive),111% (inactive) and 102% (inactive),103% (inactive) and 130% (inactive),105% (inactive) and 106% (inactive),101% (inactive) and 113% (inactive),88.5% (inactive),102% (inactive) and 104% (inactive),102% (inactive) and 109% (inactive)
O=C(CCCN1CCC2(CC1)C(=O)NCN2c1ccccc1)c1ccc(F)cc1,95.1% (inactive) and 49.3% (inactive),117% (inactive) and 102% (inactive),97.5% (inactive) and 81.5% (inactive),79.1% (inactive) and -10.2% (active),108% (inactive) and 94.1% (inactive),96.7% (inactive) and 67.2% (inactive),108% (inactive) and 80.4% (inactive),103% (inactive) and 89.3% (inactive),101% (inactive) and 88.3% (inactive),34.3% (inactive) and -64.9% (active),79% (inactive) and 34% (inactive),86% (inactive) and 85.1% (inactive),96.1% (inactive) and 92.9% (inactive),103% (inactive) and 74.2% (inactive),116% (inactive) and 105% (inactive),91.1% (inactive) and 62.8% (inactive),96.3% (inactive) and 63.4% (inactive),124% (inactive) and 62.6% (inactive),33.6% (inactive) and 21.6% (inactive),80.8% (inactive) and 54% (inactive)
C[C@]12CCc3sc(Nc4ccc(F)cc4F)nc3C1=CC[C@@H]1[C@@H]2CC[C@]2(C)C(=O)CC[C@@H]12,66.2% (inactive),84.2% (inactive),84.5% (inactive),87.1% (inactive),60.9% (inactive),77.1% (inactive),42.6% (inactive),61.7% (inactive),-27.7% (active),54.3% (inactive),24% (inactive),2.15% (active),69.5% (inactive),76.1% (inactive),5.6% (active),70.7% (inactive),51% (inactive),49.6% (inactive),71.9% (inactive),57.8% (inactive)
Cc1nc2ccccc2c(=O)n1-c1ccccc1F,100% (inactive),96.6% (inactive),111% (inactive),81.6% (inactive),105% (inactive),87.5% (inactive),88.1% (inactive),76.2% (inactive),103% (inactive),98.3% (inactive),109% (inactive),104% (inactive),112% (inactive),107% (inactive),96.5% (inactive),100% (inactive),98.3% (inactive),95.4% (inactive),77% (inactive),99.4% (inactive)

# Reference: PubChem BioAssay (NCI)
